Measured values taken from PubChem BioAssay (NCATS).
Inconclusive results are not listed. Values without a mark were called inactive. Calls of active or inactive are those of the source. Calls follow the shape of the dose curve; as a rule, active = well fitted inhibition curve with a large enough effect; inconclusive = small, poorly fitted or top-dose-only effect; inactive = flat fitted curve, though single readings scatter.

assay: P-glycoprotein substrates identified in KB-8-5-11 adenocarcinoma cell line, qHTS therapeutic library screen (AID 1346987); conditions: KB-8-5-11 (P-gp overexpressing) viability, CellTiter-Glo, 72 h; series mostly up to 44.5 µM; activity change, negative = cytotoxicity: at the top concentration; also: nearly all actives have a fitted effect of over 65% in size
Summary of the method: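 Compounds are pinned in dose-response onto KB-8-5-11 cells (500 cells/well, colchicine-free medium) and left 72 h at 37 degree C. CellTiter-Glo luminescence then yields AC50 values.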
% is scaled to controls: 0 for no effect and ±100 for the full control effect; potency is read from the fitted curve at half-maximal effect.

Compound | activity change, negative = cytotoxicity | Potency | outcome
CC1COC2(OC3CC4C5CC(O[C@@H]6O[C@H](C)[C@@H](O[C@@H]7O[C@@H](C)[C@H](O)[C@@H](O)[C@H]7O)[C@H](O)[C@H]6O)C6CC(O)CCC6(C)C5CCC4(C)C3C2C)C(O)C1 (stereo not given in full) | -1.08% [at 17.3 µM] |  | 
CC(=O)O[C@@H]1[C@H](O)[C@@H](O[C@@H]2O[C@@H](C)[C@H](O[C@@H]3OC[C@@H](O)[C@H](O[C@@H]4OC[C@@H](O)[C@H](O)[C@H]4O)[C@H]3O)[C@@H](O[C@@H]3O[C@H](CO)[C@@H](O)[C@H](O)[C@H]3O)[C@H]2O)[C@H](OC(=O)[C@]23CCC(C)(C)C[C@H]2C2=CCC4[C@@]5(C)CC[C@H](O[C@@H]6O[C@H](C(=O)O)[C@@H](O)[C@H](O[C@@H]7OC[C@@H](O)[C@H](O)[C@H]7O)[C@H]6O[C@@H]6O[C@H](CO)[C@H](O)[C@H](O)[C@H]6O)[C@@](C)(C=O)C5CC[C@@]4(C)[C@]2(C)CC3)O[C@@H]1C (stereo not given in full) | 9.26% [at 5.11 µM] |  | 
COc1ccc(N(C)c2nc(C)nc3ccccc23)cc1 |  | 0.0065 µM (active) | 
O=C(O[C@H]1[C@@H]2C[C@@H]3OC[C@](O)([C@@H]1Cl)[C@H]2C(O[C@@H]1O[C@H](CO)[C@@H](O)[C@H](O)[C@H]1O)O3)c1ccc(O)c(O)c1 (stereo not given in full) |  |  | inactive [at 17.3 µM]
Cc1ccc(-c2c(C(=O)CF)n(CCCO)c3ncnc(N)c23)cc1 |  |  | inactive
CN(CCc1ccc(Nc2ncc(-c3cccnc3)s2)cc1)Cc1ccccc1 | -26.2% |  | 
Cc1c(C(=O)N2CCOc3ccc(-c4ccc(N)nc4)cc3C2)ccc(S(C)(=O)=O)c1F |  | 10.3 µM (active) | 
Cc1[nH]c2ccccc2c1C1=C(NCCc2ccc(F)cc2)C(=O)N(C)C1=O |  | 16.4 µM (active) | 
Cc1cc(C)c(CNC(=O)c2cc(-c3ccc(CN4CCOCC4)cc3)cc3c2cnn3C2CCCC2)c(=O)[nH]1 | -26.4% |  | 
COC(=O)C1=COC(O[C@@H]2O[C@H](CO)[C@@H](O)[C@H](O)[C@H]2O)[C@H]2[C@@H]1[C@H](OC(=O)CCc1ccc(O)cc1)C[C@]2(C)O (stereo not given in full) | 3.69% [at 17.3 µM] |  | 
CCN1CCN(Cc2ccc(NC(=O)c3ccc(C)c(/C=C/c4cnc5[nH]ccc5c4OC)c3)cc2C(F)(F)F)CC1 |  | 23.1 µM (active) | 
C=C(C)C1Cc2cc(C(=O)OC3OC(CO)C(O)C(O)C3O)ccc2O1 (stereo not given) | 3.68% |  | 
CC(=O)O[C@@H](CO[C@@H]1O[C@H](CO)[C@H](O)[C@H](O)[C@H]1O)[C@]1(C)C=C2CC[C@@H]3C(C)(C)[C@@H](O)CC[C@@]3(C)[C@@H]2CC1 | 3.01% [at 17.3 µM] |  | 
Cc1nc2ccc(Oc3ccc(F)cc3)cc2c(=O)n1C[C@H]1CCCN(C(C)C)C1 | -13.1% |  | 
Cc1cc(O)c(-c2ccc([C@@H](C)CN(C)C)cc2)c2c1[nH]c(=O)c1sccc12 |  | 0.082 µM (active) | 
COc1c(/C=C/C(C)(C)O)ccc2c1C(=O)OCc1cc(C)cc(O)c1O2 | -21.8% |  | 
C/C1=C\CCC2=C[C@@H](OC2=O)c2c(C)coc2C1 | 5.15% |  | 
COc1ccc2nc(S(=O)(=O)Cc3ncc(C)c(OC)c3C)[nH]c2c1 | -17.6% |  | 
Cc1cn(C2C=CC(CO)O2)c(=O)[nH]c1=O (stereo not given) | -1.88% |  | 
C[C@@]12C[C@]3(O)O[C@H](O1)[C@]1(COC(=O)c4ccccc4)[C@H]3C[C@@]12O[C@@H]1O[C@H](CO)[C@@H](O)[C@H](O)[C@H]1O |  |  | inactive [at 17.3 µM]
COC(=O)C1=CO[C@@H](O[C@@H]2O[C@H](CO)[C@@H](O)[C@H](O)[C@H]2O)[C@H]2[C@@H]1CC(OC)O[C@@H]2C (stereo not given in full) |  |  | inactive [at 17.3 µM]
CC1(CCOC2OC(CO)C(O)C(O)C2O)CCC23OC2(C1)C(O)CC1C(C)(C(=O)O)CCCC13C (stereo not given) |  |  | inactive [at 17.3 µM]
CC1(C)CCCC2(C)C1CC=C1C(=O)OC(O)C12O (stereo not given) | 1.31% |  | 
O=C(N/N=C/c1ccc(O)c(O)c1)c1cc2ccccc2cc1O | -2.1% [at 17.3 µM] |  | 
COc1cc2c(cc1OC)-c1[nH]nc(Nc3cccc(F)c3)c1C2 |  | 0.092 µM (active) | 
OC[C@H]1O[C@@H](O[C@H]2[C@H](OCCc3ccccc3)O[C@H](CO)[C@@H](O)[C@@H]2O)[C@H](O)[C@@H](O)[C@@H]1O | 0.307% [at 17.3 µM] |  | 
Cc1cc(Nc2cc(N3CCN(C)CC3)nc(/C=C/c3ccccc3)n2)n[nH]1 |  | 7.31 µM (active) | 
C/C=C/c1ccc2c(c1)[C@@H](C)[C@H](c1ccc(O)cc1)O2 | 5.01% |  | 
CC12CCC(C(OC3OC(COC4OCC(O)(CO)C4O)C(O)C(O)C3O)C1)C(C)(C)O2 (stereo not given) |  |  | inactive [at 17.3 µM]
COc1ccc(-c2cnc3ccc(NCc4ccc(S(N)(=O)=O)cc4)nn23)cc1OC | -0.969% |  | 
